# The panel holds about 83,000 compounds, 20% with a hit somewhere; the sample as a whole holds those more often.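 Treatment: one concentration, 48 hours, 96-well format. Scoring: percent growth, with anything below 10 considered active.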 Values without a mark were called inactive. The source made the active and inactive calls.
# Tested on: SK-MEL-2 melanoma
# Test: NCI-60 one-dose screen, 48 h (100 = growth as untreated, 0 = no growth, -100 = all killed)
# Details: 10 µM unless noted
row,SMILES,growth
1,CCC(c1ccccc1)C(CC)c1ccc(O)c(O)c1 (stereo not drawn),94.3%
2,CN1CCN(c2ccc3nc(-c4ccc5nc(-c6ccc(OCCC(C)(C)C)cc6)[nH]c5c4)[nH]c3c2)CC1,5.57% (active)
3,NC(N)=Nc1ccc(S(=O)(=O)O)cc1,107%
4,O=C(/C=C/c1cc2ccccc2[nH]c1=O)/C=C/c1cc2ccccc2[nH]c1=O,54%
5,Nc1ccc(Nc2nccc(-c3ccc4ccccc4c3)n2)cc1,5.47% (active)
6,C=C1CCC2C3(C)COC(c4ccc(OC)cc4Br)OC3CCC2(C)C1/C=C/C1=CCOC1=O (stereo not drawn),81.2%
7,CCC(=O)Oc1ccc(/C(=C(\C)c2ccccc2)c2ccc(OCCN(CC)CC)cc2)cc1,108%
8,CC(=O)/C(=C/c1cccc(Cl)c1)C(=O)c1ccccc1,94.9%
9,NS(=O)(=O)c1ccc(-n2ncc3c(=O)[nH]c(CN4CCN(c5cc6c(cc5F)c(=O)c(C(=O)O)cn6C5CC5)CC4)nc32)cc1,106%
10,COc1ccc(-c2nn(-c3ccccc3)cc2/C=C2\SC(=O)NC2=O)cc1,100%
11,O=C(COc1cccc(/C=C2/Oc3ccccc3C2=O)c1)Nc1nccs1,-32.2% (active)
12,CN1CCN(Cc2ccc(NC(=O)c3[nH]ncc3Nc3ncnc4sccc34)cc2)CC1,7.08% (active)
13,CC1=N/C(=C\c2cccc(Br)c2)C(=O)O1,109%
14,COc1cc(C(=O)/C=C/c2c(C)n([O-])c3ccc(C)cc3[n+]2=O)cc(OC)c1OC,84.3%
15,CCN(CC)CC#CCOC(=O)[C@]1(C)CCC[C@@]2(C)[C@H]1CC(C=O)=C1C=C(C(C)C)CC[C@@H]12,88%
16,C=C1CCC2C3(C)COC(c4ccccc4Br)OC3CCC2(C)C1C/C=C1/C(=O)OCC1OC(C)=O (stereo not drawn),-37.4% (active)
17,CCOC(=O)C(=Cc1ccccc1F)C(=O)OCC,98.4%
18,Cn1c2ccccc2c2c3c(c4c5ccccc5n(CCCCCC#N)c4c21)C(=O)N(O)C3=O,34.5%
19,CC(=O)C1=C(O)C=C2Oc3c(C(=O)/C=C/c4c(Cl)cccc4Cl)c(O)c(C)c(O)c3[C@]2(C)C1=O,-49.1% (active)

row,SMILES,growth
1,Oc1ccc(Nc2nccc(-c3ccc4ccccc4c3)n2)cc1,9.62% (active)
2,COc1ccc(C(=O)/C=C/c2cc3ccccc3[nH]c2=O)cc1,55.1%
3,C[C@@]1(N2C(=O)OC[C@@H]2c2ccccc2)C(=O)N([C@H](CC(=O)N2CCC(N3CCCCC3)CC2)C(=O)NCc2cccc(C(F)(F)F)c2)[C@@H]1/C=C/c1ccccc1,64.8%
4,CCOC(=O)c1cnc2ccc(Br)cc2c1Nc1cccc(S(=O)(=O)NC)c1,111%
5,CCN1CCN(Cc2ccc(NC(=O)Nc3nc4ccc(Oc5ccnc(C(=O)NC)c5)cc4s3)cc2C(F)(F)F)CC1,-22.8% (active)
6,O=c1c2c3c(sc2n2c(CCl)nnc2n1Cc1ccccc1)CCCC3,-83.1% (active)
7,COC(=O)[C@H](C(C)C)n1c(=O)c2cc(OC)c(OC)cc2c2cnc3[nH]ccc3c21,89.7%
8,CC(=O)Oc1ccc(Nc2c3ccccc3nc3ccccc23)cc1,-30.7% (active)
9,COc1cc(NCCCCN=C(N)NC(N)=NC(C)C)c2ncccc2c1,43.7%
10,CCN(CC)C12CCCCC1(C)C(C#N)(C#N)C(C#N)=C(N)O2 (stereo not drawn),112%
11,O=C(CNC1C2CC3CC(C2)CC1C3)Sc1nnc2sc3ccccc3n12 (stereo not drawn),108%
12,COc1ccc(-c2c3c(nc4n[nH]c(-c5ccc(Cl)cc5)c24)-c2ccccc2C(=O)C3=O)cc1,-49.8% (active)
13,O=C(/C=C\c1ccc2ccccc2n1)c1cc(Cl)ccc1O,-9.71% (active)
14,O=C1c2cc3c(cc2-c2c1c1cc(Cl)c(Cl)cc1c(=O)n2CCCn1ccnc1)OCO3,22.7%
15,CC1(C)CC(=O)C(c2c(-c3ccccc3)[nH]c3[nH]c(=S)[nH]c(=O)c23)=C(O)C1,94.7%
16,O=C(/C=C/c1cccc(Br)c1)c1ccccc1,93.3%
17,O=C(CO[N+](=O)[O-])Nc1ccc(C(=O)/C=C/c2ccc(Cl)cc2)cc1,81.7%
18,CN(C)c1ccc(/C=C\C2=[N+](C)c3ccccc3C2(C)C)cc1,-3.85% (active)
19,COc1ccc(CCN2CC=Cn3c2nc2ccccc2c3=O)cc1,46.5%

# Source: PubChem BioAssay (NCI)
